In the library only some 11% were active in any assay of this set; here they are far more common.
Pf growth 48h: P. falciparum growth inhibition at 48 hours (one generation); P. falciparum luciferase growth in erythrocytes, 48 h; Potency, µM (top dose mostly 28.7 µM), for the others: at the top dose activity change, negative = inhibition, hits mostly inhibitors; actives 5.9% (n = 310,000)
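Cell-based growth assay: transgenic P. falciparum expressing firefly luciferase, cultured in red cells within RPMI 1640 containing 0.5% w/v Albumax, 24 mM bicarbonate and gentamycin. A drop in luciferase activity indicates inhibition.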
Pf growth 96h: inhibits malaria parasite growth, 96 h; P. falciparum luciferase reporter growth, 96 h; Potency, µM (highest dose often 28.7 µM), inactives show top-dose activity change, negative = inhibition, usual class: inhibitors; actives 6.9% (n = 320,000)
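Compounds incubated with erythrocytes infected by luciferase-expressing P. falciparum (2% hematocrit, 0.05% parasitemia final) for 96 hours, 37 C in 5% CO2. Growth inhibition scored as decreased luciferase luminescence.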
AMA1 RON2 block: AMA1-RON2 (P. falciparum) interaction inhibition | AlphaScreen AMA1-biotinylated RON2 peptide binding | Potency, µM (top dose mostly 58.2 µM), for the others: top-dose activity change, negative = inhibition, hits mostly inhibitors | actives 0.2% (n = 360,000);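 also: 0% = vehicle wells and -100% = peptide control; nearly all actives have a fitted effect of over 45% in size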
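AMA1 (3D7) with his tag at 25 nM final met compounds first, then biotinylated RON2 peptide at 25 nM; detection used donor plus acceptor beads, 10 µg/mL apiece, read by AlphaScreen after 30 min at room temperature.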
HCV inhibitor: HCV inhibition; Huh7.5.1 HCVcc-Cre infection, luciferase reporter, 44 h; Potency, µM (doses to about 41.8 µM), inactives show at the top dose activity change, negative = inhibition, actives largely listed as inhibitors; actives 3.4% (n = 340,000)
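Antiviral activity was scored by luciferase reporter output from cells infected with HCVcc-Cre (~0.5 moi) in presence of compound, 44 h infection period, cells seeded 1,000/well 4 h prior.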
AmpC inh no detg: inhibitors of E. coli AmpC beta-lactamase without detergent; P00811; Potency, µM (doses to about 57.1 µM), for the others: at the highest dose activity change, negative = inhibition, usual class: inhibitors; AmpC nitrocefin hydrolysis, absorbance 480 nm, 0.0001% Triton; actives 0.52% (n = 330,000);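 also: plate controls were no compound for no effect and no enzyme for full effect; nearly all actives have a fitted effect of over 20% in size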
Target sequence (P00811 whole entry, looked up): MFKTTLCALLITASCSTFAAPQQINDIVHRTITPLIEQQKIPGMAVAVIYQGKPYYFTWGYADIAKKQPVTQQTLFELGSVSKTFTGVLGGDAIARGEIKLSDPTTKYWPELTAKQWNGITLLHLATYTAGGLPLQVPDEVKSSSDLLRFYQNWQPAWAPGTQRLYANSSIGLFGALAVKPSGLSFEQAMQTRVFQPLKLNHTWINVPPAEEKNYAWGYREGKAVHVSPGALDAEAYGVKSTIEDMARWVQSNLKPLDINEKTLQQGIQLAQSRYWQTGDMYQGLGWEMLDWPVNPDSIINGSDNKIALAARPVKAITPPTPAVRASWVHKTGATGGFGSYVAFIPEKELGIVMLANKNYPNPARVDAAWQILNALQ
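AmpC (5.3 nM in the dispensed reagent) in 20 mM phosphate pH 7.0 with 0.01% (detergent screen) or 0.0001% Triton X-100 was preincubated with compounds for 15 min at room temperature. Nitrocefin was then added from an 800 uM solution, and hydrolysis was followed at 480 nm.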
AmpC detergent: blocks E. coli AmpC beta-lactamase in detergent assay. AID 485294. actives 0.041% (n = 370,000). AmpC hydrolysis of nitrocefin, absorbance 480 nm, 0.01% Triton. Potency, µM (highest dose often 114 µM), inactives show at the top dose activity change, negative = inhibition, most hits filed as inhibitors. P00811;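 also: 0% = no-compound wells and -100% = no-enzyme wells; nearly all actives have a fitted effect of over 25% in size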
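20 mM phosphate pH 7.0 + 0.01% (detergent screen) or 0.0001% Triton X-100; 5.3 nM AmpC reagent; cpd preinc 15 min RT; nitrocefin (800 uM stock) to start; A480 q20 s × 4 min; Activity was normalised to no-enzyme and no-compound control wells.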
The depositor's hits bear a star; [ ] = another dose, or the depositor's remark. Calls follow the shape of the dose curve; as a rule, active = well fitted curve in the direction sought with a large enough effect; inconclusive = small, poorly fitted or top-dose-only effect, or another doubt; inactive = no such curve, though single readings can be large; an effect the other way counts as inactive or inconclusive. Unless noted, % is scaled to controls: 0 for no effect and ±100 for the full control effect; potency is read from the fitted curve at half-maximal effect.

For CCOc1ccccc1NC(=O)CSc1nc2cc(O)ccc2c(=O)n1-c1ccc(OC)c(OC)c1 the results were Pf growth 48h inconclusive, Pf growth 96h inconclusive, AMA1 RON2 block -10.5%, HCV inhibitor 11.2µM*, AmpC inh no detg 110.3% and AmpC detergent -3.2%.
`CC(=O)c1c(C)[nH]c(C(=O)Nc2nccs2)c1C` gave Pf growth 48h 364.7%, Pf growth 96h 62.4%, AMA1 RON2 block 8.9%, HCV inhibitor 10µM*, AmpC inh no detg -26.2% and AmpC detergent -4.1%.
Screening COc1ccc(-c2oc3ccccc3c2C#CC(C)(C)O)cc1 returned Pf growth 48h inconclusive, Pf growth 96h 1.85µM*, AMA1 RON2 block -3.6%, HCV inhibitor 7.94µM*, AmpC inh no detg 44.9% and AmpC detergent -3.3%.
Screening COC(=O)c1ccc(OC)c(CN2C(=O)N(c3ccc(C(C)=O)cc3)S(=O)(=O)c3ccccc32)c1 returned AmpC detergent 12.2%.
`O=C(NC(=S)N1CCN(c2ccc(F)cc2)CC1)C12CC3CC(CC(C3)C1)C2` gave Pf growth 48h inconclusive, Pf growth 96h inconclusive, AMA1 RON2 block 27.1%[2.32 µM], HCV inhibitor 1.3%, AmpC inh no detg -29.9% and AmpC detergent inconclusive.
For CCNC(=S)NNC(=O)c1cc(-c2cccc(OCC)c2)nc2ccccc12 the results were Pf growth 48h inconclusive, AMA1 RON2 block 34.1%, HCV inhibitor -2.1%, AmpC inh no detg -41.1% and AmpC detergent 1.4%.
For Cn1c(CN2CCCCC2)nc2cc(NS(=O)(=O)c3ccc(Cl)cc3)ccc21 the results were Pf growth 48h -17.5%, Pf growth 96h 24.6%, AMA1 RON2 block 10.0%, HCV inhibitor -9.1%, AmpC inh no detg -27.0% and AmpC detergent -0.3%.
COc1ccc(Cl)c2sc(NC(=O)c3ccc(S(=O)(=O)N4CCCC4)cc3)nc12 was read as AmpC detergent 15.7%.
Screening Cc1ccc(CN(Cc2ccco2)c2cnc(S(C)(=O)=O)nc2C(=O)Nc2ccc(Br)cc2)o1 returned AmpC detergent 5.0%.
`COC(=O)C1=C(C)N(C2CCCCC2)C(=O)C1` gave Pf growth 48h 0.6%, Pf growth 96h 1.85µM*, AMA1 RON2 block -12.7%, HCV inhibitor -11.8%, AmpC inh no detg -0.2% and AmpC detergent 0.2%.
`Cc1cc(C)cc(NC(=O)COc2cccc3c(=O)n(C)ccc23)c1` gave AmpC detergent 4.7%.
O=C(NCc1ccc2c(c1)OCO2)c1ccc2c(c1)N(Cc1c(F)cccc1Cl)C(=O)CS2 was read as Pf growth 48h 11.7µM*, Pf growth 96h -77.0%, AMA1 RON2 block -24.7%, HCV inhibitor inconclusive, AmpC inh no detg -36.5% and AmpC detergent -11.6%.
For Cc1ccc(C)c(NS(=O)(=O)c2ccc3c(c2)NC(=O)CCS3)c1 the results were Pf growth 48h -16.9%, Pf growth 96h 9.28µM*, AMA1 RON2 block -7.2%, HCV inhibitor -0.5%, AmpC inh no detg -42.3% and AmpC detergent -5.1%.
For Cc1ccc(S(=O)(=O)N2CCOCC2)cc1NC(=O)c1cc(-c2ccccn2)nc2ccccc12 the results were Pf growth 48h 9.28µM*, Pf growth 96h inconclusive, AMA1 RON2 block -21.3%, HCV inhibitor inconclusive, AmpC inh no detg 94.8% and AmpC detergent -4.8%.
CC1=NN(C(=O)c2ccccc2C)C(O)(c2ccc(Cl)cc2)C1 (centres undefined) was read as Pf growth 48h -24.3%, Pf growth 96h 10.4µM*, AMA1 RON2 block 68.9%, HCV inhibitor -4.4%, AmpC inh no detg -20.9% and AmpC detergent -18.6%.
Screening Cc1nn(-c2ccccc2)c2sc(C(=O)Nc3ccc(Cl)cc3Cl)cc12 returned AmpC detergent -0.1%.
CCOC(=O)C1(C(C)(C)CC)CC(CSc2nc3ccccc3[nH]2)OC1=O (centres undefined) was read as Pf growth 48h 8.28µM*, Pf growth 96h -22.0%, AMA1 RON2 block -21.5%, HCV inhibitor inconclusive, AmpC inh no detg -6.3% and AmpC detergent -14.3%.
`CC1CCN(C(=O)c2c(NC(=O)c3ccccc3F)sc3c2CCC(C(C)(C)C)C3)CC1` (centres undefined) gave AmpC detergent 6.0%.
For Cc1ccc(S(=O)(=O)N2CCOCC2)cc1NC(=O)CSc1nc2ccccc2c(=O)n1Cc1ccccc1 the results were Pf growth 48h inconclusive, Pf growth 96h 5.22µM*, AMA1 RON2 block -1.9%, HCV inhibitor -28.2%, AmpC inh no detg 21.0% and AmpC detergent -2.5%.
Screening O=C(NCCc1ccc(Cl)cc1)C(=O)NCC(c1cccs1)S(=O)(=O)c1cccs1 (centres undefined) returned AmpC detergent 3.7%.
Cc1ccc(N(CC(=O)N/N=C/c2cccc(Br)c2)S(C)(=O)=O)cc1 was read as Pf growth 48h 15.7%, Pf growth 96h -16.2%, AMA1 RON2 block 6.7%[11.6 µM], HCV inhibitor 10.6%, AmpC inh no detg 14.1µM* and AmpC detergent -11.9%.
`N#CC1=C(N)Oc2n[nH]c(-c3ccc(F)cc3)c2C1c1cccc(OC(=O)N2CCOCC2)c1` (centres undefined) gave Pf growth 96h 22.3%, AMA1 RON2 block 17.8%, HCV inhibitor 8.2%, AmpC inh no detg -24.9% and AmpC detergent inconclusive.
CCN(CC)S(=O)(=O)c1ccc(N2CCN(c3ccccc3O)CC2)nc1 was read as Pf growth 48h inconclusive, Pf growth 96h 13.1µM*, AMA1 RON2 block -4.5%, HCV inhibitor 11.2µM*, AmpC inh no detg -26.9% and AmpC detergent -13.9%.
Screening COc1ccc(OC)c(NC(=O)c2cccc(NC(=O)c3ccccc3)c2)c1 returned Pf growth 48h 21.5%, Pf growth 96h 223.4%, AMA1 RON2 block -5.7%, HCV inhibitor 10µM*, AmpC inh no detg -34.8% and AmpC detergent -14.0%.
Cc1ccc(NC(=O)Cn2cnc3c(oc4ccccc43)c2=O)cc1Cl was read as AmpC detergent -3.8%.
C=CCn1c(=NC(=O)c2ccc(S(=O)(=O)N3CCCc4ccccc43)cc2)sc2cc(S(N)(=O)=O)ccc21 was read as Pf growth 48h 5.22µM*, Pf growth 96h 4.65µM*, AMA1 RON2 block 2.6%, HCV inhibitor inconclusive, AmpC inh no detg 1.8% and AmpC detergent -11.4%.
`CCC(=O)N1CCN(c2ccccc2NC(=O)COc2cc(C)ccc2C(C)C)CC1` gave Pf growth 48h 3.29µM*, AMA1 RON2 block -12.0%, HCV inhibitor 10µM*, AmpC inh no detg 170.2% and AmpC detergent -2.9%.

Screening results (PubChem BioAssay)
